PriA SSB inh – inhibitors of Klebsiella pneumoniae PriA binding to SSB C-terminal tail, primary screen, biochemical, AlphaScreen; 430,000 compounds, 0.6% hits; inhibition, % at 33 µM; AlphaScreen SSBct-PriA binding, biotinylated peptide; PriA–SSB C-terminal tail interaction (Klebsiella pneumoniae); in the data active = inhibition mostly above about 37%, no sharp cut-off; inactive = mostly below about 20%;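 also: plate controls were negative control peptide for no effect and reference peptide for full effect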
RN4220 kill – growth inhibition of S. aureus RN4220, primary screen, OD600. inhibition, % (concentration not given with the values). 330,000 compounds, 0.33% hits. 16 h; in the data active = inhibition above about 85%;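 also: plate controls were untreated cells for no effect and reference antibiotic for full effect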
Sa ugtP lethal – growth inhibition of ugtP-null S. aureus, primary screen, RN4220 ugtP deletion, OD600; 16 h; growth inhibition, % (no concentration beside the values); 330,000 compounds, 0.54% hits; in the data active = growth inhibition above about 68%;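 also: plate controls were untreated wells for no effect and antibiotic for full effect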
Mtb hypoxia rep – PubChem AID 1159583; M. tuberculosis hypoxia-regulated fluorescent reporter, fluorescence; fluorescence inhibition, % (concentration not given with the values); 300,000 compounds, 0.1% hits; in the data active = fluorescence inhibition mostly above about 23%, no sharp cut-off; inactive = mostly below about 17%
Mtb bLac sens – beta-lactam sensitization of Mtb H37Rv, H37Rv; M. tuberculosis H37Rv growth with meropenem, percent inhibition; inhibition, % at 25 µM; 330,000 compounds, 0.27% hits; call rule not given here;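 also: growth measured after seven days incubation then overnight dye step; 0% = bacteria only wells and 100% = bacteria with antibiotic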
An asterisk follows results filed as active; ? = inconclusive; / = not tested or not shown. Hits are enriched below; roughly 1% of the tested compounds scored in any of these assays.

SMILES	PriA SSB inh	RN4220 kill	Sa ugtP lethal	Mtb hypoxia rep	Mtb bLac sens
COc1cc(OC)cc(-c2cc(N)n(S(=O)(=O)c3cccc4nsnc34)n2)c1	39*	-8	-7	-10	2
COc1ccc(-c2nc(C#N)c(N3CCCN(C)CC3)o2)cc1	69*	/	/	/	/
CCCCOc1ccc(CNC(=O)c2cn[nH]n2)cc1	-10	/	/	/	/
Cc1nc2c(-c3ccccc3)c[nH]n2c(=O)c1C	10	/	/	/	/
CC1=C(C(=O)O)N2C(=O)C(NC(=O)CCCC(=O)O)C2SC1 (stereo not given)	-17	4	10	-12	2
CCc1ccc(CN2CCC(C(=O)Nc3cccc(-c4nnc(C)s4)c3)CC2)o1	57*	3	9	3	?
Cc1ccc(Nc2nc(NCCCn3ccnc3)nc3[nH]ncc23)cc1	-7	/	/	/	/
Cc1cc2n(n1)C(c1c[nH]c3ccccc13)Nc1ccccc1-2 (stereo not given)	-1	99*	99*	-2	88
S=C(NNc1nc(N2CCCC2)nc(N2CCCC2)n1)Nc1ccc(Cl)cc1	17	/	/	/	/
COc1cc2ccccc2cc1C(=O)N/N=C/c1cccnc1	/	/	/	/	78
Cc1ccc2nc(/C(C#N)=C\c3ccc(N4CCOCC4)o3)[nH]c2c1	0	3	6	/	4
CCOc1ccc(-n2c(C)cc(C(=O)NS(=O)(=O)c3ccc(C)cc3)c2C)cc1	-12	2	92*	1	5
N#CC(C#N)=C1C=CC=CN1/C(=C\c1ccco1)C(=O)c1ccc(Cl)cc1	3	52	89*	17	2
O=C(Nc1ccc(Cl)c([N+](=O)[O-])c1)C(Sc1ccccc1)c1ccccc1 (stereo not given)	10	86*	99*	3	4
N=c1c2c(-c3ccccc3)c(-c3ccccc3)n(Cc3ccccc3)c2ncn1CCCn1ccnc1	46*	-6	-20	/	100
CCN1C(=O)C(C)(C)COc2ccc(NC(=O)c3ccc(-c4ccccc4)cc3)cc21	23	/	/	/	/
O=C(Cn1nnc2ccccc21)NCCn1nc(-n2cncn2)ccc1=O	-5	/	/	/	/
COc1cc(O)c(C(CCN2CCN(c3ccccc3)CC2)c2ccc3c(c2)OCO3)c(OC)c1 (stereo not given)	42*	4	-16	-1	84
O=C(Nc1ccc2c(c1)OCO2)N1CCn2cccc2[C@H]1c1ccc(F)c(F)c1	33*	/	/	/	/
CCOC(=O)c1c(C)oc2c1c(C(c1ccc(OC)cc1)N1CCOCC1)c(O)c1ccccc12 (stereo not given)	-3	/	/	/	/
O=C(Nc1nnc(C2=COCCO2)o1)c1cccc(Br)c1	7	92*	99*	3	87
O=C(NCc1ccc(Cl)cc1)NC[C@H]1CCCN1c1ccccc1	20	/	/	/	/
O=C(c1csc(-c2ccccc2)n1)N1CCCC(Cc2nc(-c3cnccn3)no2)C1 (stereo not given)	-9	/	/	/	/
CCSc1ccc2c(c1)N(CCCN1CCN(C)CC1)c1ccccc1S2	43*	-7	29	17	100
COc1ccc(CCNC(=O)CN2CC(c3nc(-c4ncccn4)no3)C2)cc1OC	-7	/	/	/	/
SMILES	PriA SSB inh	RN4220 kill	Sa ugtP lethal	Mtb hypoxia rep	Mtb bLac sens
Cc1ccnc(Nc2ccc(NCCNC(=O)c3cccc(F)c3)nn2)c1	20	/	/	/	/
Cc1nnc(SCC2=C(C(=O)O)N3C(=O)C(NC(=O)Cn4nc(C(F)F)cc4C)C3SC2)s1 (stereo not given)	-4	100*	101*	/	47
C=CC#CC[N+]1(CC#Cc2ccccc2)CCOCC1	54*	2	-4	11	/
CN(C)c1nc(-c2ccccc2)c2cnn(Cc3ccccc3)c2n1	-47	-7	89*	4	7
NC(=O)C1CCN(C(=O)Cc2csc(NC(=O)c3ccc[nH]c3=O)n2)CC1	3	/	/	/	/
CCCN(CCC)C(=O)Cc1csc2nc(-c3ccc(OCC)cc3)cn12	5	/	/	/	/
Cc1cccc(C(=O)NCCn2ncc3c(=O)n(Cc4ccc(Cl)cc4)cnc32)c1	-22	/	/	/	/
CCCCc1ccc(NC(=S)Nc2ccc(Nc3ccc(OC)cc3)cc2)cc1	84*	-1	-5	10	98
COC1C=CO[C@@]2(C)Oc3c(C)c(O)c4c(O)c(c(C=NN5CCN(C)CC5)c(O)c4c3C2=O)NC(=O)C(C)=CC=CC(C)C(O)C(C)C(O)C(C)C(OC(C)=O)C1C (stereo not given in full)	/	98*	97*	/	/
CCn1ccc(C(=O)N2CCN(c3nc4c(F)cc(F)cc4s3)CC2)n1	-10	/	/	/	/
CC(C)c1ccc(-n2c(O)c(/C=N/NC(=O)c3ccccc3O)c(=O)[nH]c2=S)cc1	/	88	10*	15	2
O=C(Cc1ccccc1Cl)NCc1ccnc(-c2cccs2)c1	-23	/	/	/	/
CCS(=O)(=O)c1ccc(C(=O)Nc2nnc(-c3ccccc3Cl)o2)cc1	-2	/	/	/	/
CN(C)S(=O)(=O)c1ccc(C(=O)N2CCCC(c3nnc(-c4ccc5c(c4)OCO5)o3)C2)cc1 (stereo not given)	-16	/	/	/	/
O=c1[nH]sc2ccccc12	-6	-2	11	-1	/
CC(Oc1ccccc1)C(=O)N1CCN=C1SCc1ccc([N+](=O)[O-])cc1 (stereo not given)	7	/	/	/	/
Cc1ccc(-c2nc3c(c(=O)n2CC(=O)NCc2ccco2)CCN(Cc2ccccc2)C3)cc1	2	/	/	/	/
COc1ccc(Cl)cc1NC(=O)Cn1cc(OC)c(=O)cc1CSc1ncccn1	1	/	/	/	/
CCCCCC[N+](C)(C)CCSSCC[N+](C)(C)CCCCCC	2	-2	-2	8	-10
CCCC1CCC(c2ccc(C(N)=O)cc2)CC1 (stereo not given)	3	14	26	/	15
CCOC(=O)C(C#N)=c1sc(=C2C=Cc3ccccc3N2CC)c(=O)n1CC	-4	-1	5	/	/
COc1ccc([N+](=O)[O-])c(S(=O)(=O)c2ccccc2)n1	-13	42	96*	20	56
O=C(CN1C(=O)CCC1=O)Nc1nc(-c2ccc(Cl)cc2Cl)cs1	-5	/	/	/	/
Cc1cc(O)c(C(C)C)cc1N=Nc1ccccc1C(=O)O	13	4	3	51*	11
CCCCCCCCCCCCCCCCSCc1ccc(O)c2ncccc12	59*	/	/	/	/
SMILES	PriA SSB inh	RN4220 kill	Sa ugtP lethal	Mtb hypoxia rep	Mtb bLac sens
CCc1ccc(OC)c(S(=O)(=O)Nc2ccc3c(c2)NC(=O)C(C)(C)CO3)c1	-16	/	/	/	/
COc1ccc2nc(N=Cc3c(C)[nH]n(-c4ccc(C)cc4C)c3=O)sc2c1	48*	-3	-1	-4	/
Cc1cc2ncn(N=Cc3ccc([N+](=O)[O-])o3)c2cc1C	-2	100*	101*	9	/
COC(=O)c1ccc(C(=O)Nc2cc(C)nn2-c2nc3ccc(F)cc3s2)cc1	-4	/	/	/	/
CCOc1ccc(C(C)C)cc1S(=O)(=O)NCCn1nc(-c2cccs2)ccc1=O	-5	/	/	/	/
CCOC(=O)c1ccc(-c2c(-c3ccccc3OC)oc3ccccc23)cc1F	-50	-5	92*	10	8
O=c1cccnn1CCNS(=O)(=O)c1cc(C(F)(F)F)cc(C(F)(F)F)c1	38*	/	/	/	/
Cc1cccc(-c2sc(Nc3ccccc3)n[n+]2-c2ccc(F)cc2)c1	2	/	/	/	5
COc1cc(/C=C2\SC(=S)NC2=O)ccc1OS(=O)(=O)c1ccccc1	/	/	/	/	40
COc1ccc(S(=O)(=O)NCCn2ccnc2-c2ncccn2)c(C)c1	81*	/	/	/	/
Cc1ccccc1-c1nc(C#N)c(N2CCOCC2)o1	70*	/	/	/	/
